Experimental data reported in ChEMBL document CHEMBL4808148, “HDAC6 screening dataset using tau-based substrate in an enzymatic assay yields selective inhibitors and activators” (2021).
The campaign covered roughly 5,600 compounds. About 390 (7%) showed an effect of 50% or more. The full list was thinned out, with strong results kept by preference.

These compounds were tested against T1, Protein deacetylase HDAC6 (Homo sapiens) (UniProt Q9UBN7). Conditions: at 10 µM.
T1 sequence (whole entry): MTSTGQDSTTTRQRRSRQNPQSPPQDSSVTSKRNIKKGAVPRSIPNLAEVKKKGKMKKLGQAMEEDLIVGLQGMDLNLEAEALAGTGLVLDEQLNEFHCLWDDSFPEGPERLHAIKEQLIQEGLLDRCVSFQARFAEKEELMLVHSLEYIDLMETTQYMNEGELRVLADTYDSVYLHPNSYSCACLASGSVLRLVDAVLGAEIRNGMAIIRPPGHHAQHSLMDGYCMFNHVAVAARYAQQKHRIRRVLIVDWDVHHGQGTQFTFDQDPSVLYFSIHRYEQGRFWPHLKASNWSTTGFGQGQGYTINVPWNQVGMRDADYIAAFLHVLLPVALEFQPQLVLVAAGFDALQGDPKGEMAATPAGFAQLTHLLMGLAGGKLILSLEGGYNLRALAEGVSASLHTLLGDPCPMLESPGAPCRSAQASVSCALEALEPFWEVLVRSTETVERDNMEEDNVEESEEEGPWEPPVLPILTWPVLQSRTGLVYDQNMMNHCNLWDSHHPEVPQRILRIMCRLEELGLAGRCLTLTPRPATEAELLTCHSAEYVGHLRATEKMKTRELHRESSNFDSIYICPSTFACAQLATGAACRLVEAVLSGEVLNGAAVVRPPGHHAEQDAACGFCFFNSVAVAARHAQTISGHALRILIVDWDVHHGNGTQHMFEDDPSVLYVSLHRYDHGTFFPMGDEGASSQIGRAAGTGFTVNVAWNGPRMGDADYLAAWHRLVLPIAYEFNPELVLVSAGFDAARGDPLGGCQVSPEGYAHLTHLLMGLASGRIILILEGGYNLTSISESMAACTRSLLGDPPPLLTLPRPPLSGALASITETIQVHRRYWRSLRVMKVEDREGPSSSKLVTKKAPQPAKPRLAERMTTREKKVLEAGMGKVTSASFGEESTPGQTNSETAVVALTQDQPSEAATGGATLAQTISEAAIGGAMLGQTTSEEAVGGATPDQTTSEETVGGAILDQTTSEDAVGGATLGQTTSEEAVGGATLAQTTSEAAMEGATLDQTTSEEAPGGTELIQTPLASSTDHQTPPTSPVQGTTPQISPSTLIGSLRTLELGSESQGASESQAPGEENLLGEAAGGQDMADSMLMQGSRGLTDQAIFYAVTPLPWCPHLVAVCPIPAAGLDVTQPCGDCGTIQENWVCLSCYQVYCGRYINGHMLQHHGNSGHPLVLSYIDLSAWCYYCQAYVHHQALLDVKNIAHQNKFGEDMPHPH

SMILES	inhibition [%]
C=CCOc1ccc(CC(=O)O)cc1Cl	9.47
N=C(Nc1ccc(I)cc1)NC1C2CC3CC(C2)CC1C3 (centres undefined)	1.97
CCCC(=O)C1(c2ccccc2)CCN(C(=O)[C@@H](Cc2ccc(OC)cc2)NC(=O)[C@@H](N)Cc2cncn2C)CC1	4.5
CN1CCN(C2=Nc3ccccc3Sc3ccc(Cl)cc32)CC1	29.6
CS(=O)(=O)N1CCN(Cc2cc3nc(-c4cccc5[nH]ncc45)nc(N4CCOCC4)c3s2)CC1	11.1
Cc1cc(NCCO)nc(-c2ccc(Br)cc2)n1	85.2
CCCCC(=O)O[C@]1(C(=O)CO)CC[C@H]2[C@@H]3CCC4=CC(=O)CC[C@]4(C)[C@H]3[C@@H](O)C[C@@]21C	55.9
Cn1nnc(-c2ccc(-c3ccc(N4C[C@H](CO)OC4=O)cc3F)cn2)n1	67.9
C=C[C@]1(C)CC[C@@H](C(=C)C)C[C@H]1C(=C)C	7.53
CC#CC(=O)N1CCC[C@H]1c1nc(-c2ccc(C(=O)Nc3ccccn3)cc2)c2c(N)nccn12	10.6
O=C(CCCCCCC(=O)NO)NO	99.2
C[N+](C)(C)CC[N+]1(C)Cc2c(Cl)c(Cl)c(Cl)c(Cl)c2C1	10.9
C=CC[N+]12CC[C@@]34c5ccccc5N5/C=C6/[C@H]7C[C@H]8[C@@]9(CC[N@@+]8(CC=C)C/C7=C/CO)c7ccccc7N(/C=C(/[C@@H](C[C@@H]31)/C(=C\CO)C2)[C@H]54)[C@@H]69 (some centres undefined)	31.2
Cc1cnc(-c2cnc(NCCNc3ccc(C#N)cn3)nc2-c2ccc(Cl)cc2Cl)[nH]1	3.11
COc1cc(/C=C/C(=O)CC(=O)/C=C/c2ccc(O)c(OC)c2)ccc1O	38.8
CCC(=O)c1cc(-c2ccc(Cl)cc2)n(-c2ccc(S(N)(=O)=O)cc2)c1C	23.3
COc1cc2c(cc1OC)-c1cc3nc4ccccc4nc3n1C(C)(C)C2	19.3
COc1cc(N2CCC(N3CCN(C)CC3)CC2)ccc1Nc1ncc(Cl)c(Nc2ccccc2S(=O)(=O)C(C)C)n1	17.9
CC(C)(C)c1ccc(/C=C/C(=O)Nc2ccc3c(c2)OCCO3)cc1	-7.4
OC[C@H]1O[C@@H](Oc2cc(O)cc(/C=C/c3ccc(O)cc3)c2)[C@H](O)[C@@H](O)[C@@H]1O	31.5
COC(=O)c1ccc(O)cc1	16.3
C/C(=C\CNc1ncnc2[nH]cnc12)CO	5.74
Cn1c(=O)c2c(ncn2CCOC(=O)C(C)(C)Oc2ccc(Cl)cc2)n(C)c1=O	23.6
CSc1ccc(OCc2ncc([N+](=O)[O-])n2C)cc1	57.1
CN(C(=O)CCCOc1ccc2[nH]c(=O)ccc2c1)C1CCCCC1	-1.06

SMILES	inhibition [%]
NC(CC(F)C(=O)O)C(=O)O (racemic)	38.9
Clc1cccc(Cl)c1CSc1nnc(-c2cnccn2)s1	65.2
CC1CCC(NC(=O)N(CCCl)N=O)CC1 (centres undefined)	48.2
O=c1cc(-c2ccc(O)cc2)oc2cc(O)cc(O)c12	97
CC(C)[C@H]1c2ccc(F)cc2CC[C@@]1(CCN(C)CCCc1nc2ccccc2[nH]1)OC(=O)C1CC1	15.1
N[C@@H](Cc1cc(-c2ccc(Cl)cc2Cl)cc(CP(=O)(O)O)c1O)C(=O)O	4.67
Cc1cn(C[C@H](N)C(=O)O)c(=O)n(Cc2ccsc2C(=O)O)c1=O	14.3
Cc1ccc(NC(=O)c2cccc(N(C)C)c2)cc1NC(=O)c1ccc(O)cc1	80.4
COC1=C2C[C@@H](C)C[C@H](OC)[C@H](O)[C@@H](C)/C=C(\C)[C@H](OC(N)=O)[C@@H](OC)/C=C\C=C(/C)C(=O)NC(=CC1=O)C2=O	19.3
O=C1Cc2c([nH]c3ccc(Br)cc23)-c2ncccc2N1	84.9
O=C(Nc1cccc2c(=O)cc(-c3nnn[nH]3)oc12)c1ccc(OCCCCc2ccccc2)cc1	9.45
N=C(N)NCCCC(NC(=O)C1CCCN1C(=O)C1CSSCCC(=O)NC(Cc2ccc(O)cc2)C(=O)NC(Cc2ccccc2)C(=O)NC(CCC(N)=O)C(=O)NC(CC(N)=O)C(=O)N1)C(=O)NCC(N)=O (centres undefined)	12.1
C=C1C(=O)O[C@H]2[C@H]1CC/C(C)=C\CC[C@@]1(C)O[C@@H]21	9.8
CCCCOc1ccc(C(=O)CCN2CCCCC2)cc1	4.77
C#Cc1c[nH]c(=O)[nH]c1=O	-6.92
CCCCCCCCCCCCCCCC(=O)NCCO	7.03
Cc1c[nH]c(=O)n(CCCN2CCN(c3ccccc3OCC(F)(F)F)CC2)c1=O	19.2
CCOC(=O)C1=C(C)NC(=S)NC1c1cccc(O)c1 (centres undefined)	7.87
O=C(O)CCc1cc(I)c(Oc2ccc(O)cc2)c(I)c1	-9.91
COC(=O)/C=C/c1cc(O)ccc1O	28.1
COc1c(Nc2ccc(S(C)(=O)=O)nc2C)ncnc1OC1CCN(C(=O)OC(C)C)CC1	42.5
CCCCCCCC/C=C\CCCCCCCC(=O)NCCc1ccc(O)c(O)c1	29.4
CNc1cc2c(Nc3cccc(Br)c3)ncnc2cn1	9.09
COc1cccc(OC)c1OCCNCC1COc2ccccc2O1 (centres undefined)	-6.9
